# PubChem BioAssay (EPA / NIEHS)
# Activity calls are given as the source filed them. Rule for the calls: active = hit-call score of the fitted dose curve at least 0.9, where 1 is the maximum; inactive = score below 0.9.
# Assays:
# [1] = read-out: Thrombomodulin, THBD (gene 7056); assay: BSK_CASM3C_Thrombomodulin: BioMAP Diversity Plus: CASM3C Assay for Thrombomodulin Biomarker Activity (AID 2283051); conditions: primary human coronary artery smooth muscle cells; actives raise or lower the signal;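 note: thrombomodulin protein level measured by ELISA 24 h after dosing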
# [2] = read-out: Tissue Factor, F3 (gene 2152); assay: BSK_CASM3C_TissueFactor: BioMAP Diversity Plus: CASM3C Assay for Tissue Factor Biomarker Activity (AID 2283052); conditions: primary human coronary artery smooth muscle cells; actives raise or lower the signal;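 note: cell surface tissue factor protein level read by ELISA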
# [3] = read-out: Interferon-gamma inducible Protein 10 (IP10), CXCL10 (gene 3627); assay: BSK_hDFCGF_IP10: BioMAP Diversity Plus: hDFCGF Assay for Interferon-gamma inducible Protein 10 (IP10) Biomarker Activity (AID 2283053); conditions: primary human foreskin fibroblasts; actives raise or lower the signal
# In short: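 IP-10 levels, quantified by ELISA, are taken from human foreskin fibroblast cultures 24 h after chemical treatment, with DMSO serving as negative control and baseline for bidirectional analysis.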
# [4] = read-out: Urokinase-type plasminogen activator receptor (uPAR), PLAUR (gene 5329); assay: BSK_CASM3C_uPAR: BioMAP Diversity Plus: CASM3C Assay for Urokinase-type plasminogen activator receptor (uPAR) Biomarker Activity (AID 2283054); conditions: primary human coronary artery smooth muscle cells; actives raise or lower the signal;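 note: cell-surface uPAR protein level quantified by ELISA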
# [5] = read-out: Vascular cell adhesion molecule 1 (VCAM1), VCAM1 (gene 7412); assay: BSK_CASM3C_VCAM1: BioMAP Diversity Plus: CASM3C Assay for Vascular cell adhesion molecule 1 (VCAM1) Biomarker Activity (AID 2283055); conditions: primary human coronary artery smooth muscle cells; actives raise or lower the signal;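 note: VCAM-1 protein level quantified by ELISA on the cells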
# [6] = read-out: Collagen III, COL3A1 (gene 1281); assay: BSK_hDFCGF_CollagenIII: BioMAP Diversity Plus: hDFCGF Assay for Collagen III Biomarker Activity (AID 2283056); conditions: primary human foreskin fibroblasts; actives raise or lower the signal
# In short: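 ELISA read-out of collagen III from human skin fibroblast cultures sampled 24 h post-dosing. Values were derived by bidirectional fitting relative to the DMSO vehicle control.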
# [7] = read-out: Epidermal growth factor receptor (EGFR), EGFR (gene 1956); assay: BSK_hDFCGF_EGFR: BioMAP Diversity Plus: hDFCGF Assay for Epidermal growth factor receptor (EGFR) Biomarker Activity (AID 2283057); conditions: primary human foreskin fibroblasts; actives raise or lower the signal
# In short: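 Measured by ELISA: EGFR levels on primary human foreskin fibroblasts 24 h after chemical treatment, analysed relative to DMSO with bidirectional fitting.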
# [8] = read-out: Interleukin-8 (IL8), CXCL8 (gene 3576); assay: BSK_hDFCGF_IL8: BioMAP Diversity Plus: hDFCGF Assay for Interleukin-8 (IL8) Biomarker Activity (AID 2283058); conditions: primary human foreskin fibroblasts; actives raise or lower the signal
# In short: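 Cells used are human skin primary fibroblasts. Chemical is added, cultures run 24 h, then IL-8 is quantified by ELISA, and gain or loss versus DMSO control is fitted in both directions.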
# [9] = BSK_hDFCGF_Proliferation: Cell Proliferation Assessment in the BioMAP Diversity Plus: hDFCGF Assay (AID 2283059); conditions: primary human foreskin fibroblasts;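 note: curves fitted for both rise and fall of signal versus DMSO baseline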
# In short: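 Total protein read at 560 nm after 0.1% SRB staining of TCA-fixed human skin fibroblasts, […]. Activity is fitted in both directions relative to DMSO as baseline.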
# [10] = read-out: Macrophage colony-stimulating factor (MCSF), CSF1 (gene 1435); assay: BSK_hDFCGF_MCSF: BioMAP Diversity Plus: hDFCGF Assay for Macrophage colony-stimulating factor (MCSF) Biomarker Activity (AID 2283060); conditions: primary human foreskin fibroblasts; actives raise or lower the signal
# In short: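 Primary human foreskin fibroblasts dosed with chemical; 24 h later, M-CSF quantified by ELISA; curves fitted in both directions vs DMSO negative control.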
# [11] = BSK_hDFCGF_SRB: Viability Assessment in the BioMAP Diversity Plus: hDFCGF Assay (AID 2283061); conditions: primary human foreskin fibroblasts;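 note: cells exposed to compound for 24 h before the read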
# In short: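 Readout is SRB absorbance at 560 nm, reflecting total protein in parallel cultures of human foreskin fibroblasts harvested 24 h after chemical dosing. Activity was fitted bidirectionally relative to DMSO.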
# [12] = read-out: TIMP metallopeptidase inhibitor 1 (TIMP1), TIMP1 (gene 7076); assay: BSK_hDFCGF_TIMP1: BioMAP Diversity Plus: hDFCGF Assay for TIMP metallopeptidase inhibitor 1 (TIMP1) Biomarker Activity (AID 2283062); conditions: primary human foreskin fibroblasts; actives raise or lower the signal
# In short: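 Human skin fibroblasts (primary), hDFCGF system; compound exposure 24 h; TIMP-1 by ELISA; bidirectional fit vs DMSO negative control; overt cytotoxicity by SRB in parallel wells.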
# [13] = read-out: Monokine induced gamma interferon (MIG), CXCL9 (gene 4283); assay: BSK_hDFCGF_MIG: BioMAP Diversity Plus: hDFCGF Assay for Monokine induced gamma interferon (MIG) Biomarker Activity (AID 2283063); conditions: primary human foreskin fibroblasts; actives raise or lower the signal
# In short: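 Chemicals were added to primary human foreskin fibroblast cultures, which were sampled 24 h later. MIG levels were then quantified by ELISA and responses fitted in both directions relative to DMSO.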
# [14] = read-out: Matrix Metallopeptidase 1 (MMP1), MMP1 (gene 4312); assay: BSK_hDFCGF_MMP1: BioMAP Diversity Plus: hDFCGF Assay for Matrix Metallopeptidase 1 (MMP1) Biomarker Activity (AID 2283064); conditions: primary human foreskin fibroblasts; actives raise or lower the signal
# In short: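 hDFCGF primary fibroblasts (human foreskin); chemical added; 24 h; MMP1 by ELISA; bidirectional fit vs DMSO.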
# [15] = read-out: Vascular cell adhesion molecule 1 (VCAM1), VCAM1 (gene 7412); assay: BSK_hDFCGF_VCAM1: BioMAP Diversity Plus: hDFCGF Assay for Vascular cell adhesion molecule 1 (VCAM1) Biomarker Activity (AID 2283065); conditions: primary human foreskin fibroblasts; actives raise or lower the signal;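 for AC50: VCAM-1 protein level quantified by ELISA after 24 h chemical exposure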
# In short: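 Human foreskin fibroblast primary cells, chemical exposure 24 h; VCAM-1 by ELISA; bidirectional fit, DMSO = negative control/baseline.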
# [16] = read-out: Plasminogen activator inhibitor-1 (PAI1), SERPINE1 (gene 5054); assay: BSK_hDFCGF_PAI1: BioMAP Diversity Plus: hDFCGF Assay for Plasminogen activator inhibitor-1 (PAI1) Biomarker Activity (AID 2283066); conditions: primary human foreskin fibroblasts; actives raise or lower the signal
# In short: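 PAI-1 levels, determined by ELISA, served as the endpoint in human foreskin fibroblast cultures exposed to compound for 24 h, with DMSO as baseline.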
# [17] = read-out: Intercellular Adhesion Molecule 1 (ICAM1), ICAM1 (gene 3383); assay: BSK_KF3CT_ICAM1: BioMAP Diversity Plus: KF3CT Assay for Intercellular Adhesion Molecule 1 (ICAM1) Biomarker Activity (AID 2283067); conditions: primary human keratinocytes with fibroblasts; actives raise or lower the signal
# In short: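 ICAM-1 levels are measured by ELISA 24 h after dosing a primary human co-culture of keratinocytes and foreskin fibroblasts. Activity in either direction is fitted relative to DMSO vehicle.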
# [18] = read-out: Interferon-gamma inducible Protein 10 (IP10), CXCL10 (gene 3627); assay: BSK_KF3CT_IP10: BioMAP Diversity Plus: KF3CT Assay for Interferon-gamma inducible Protein 10 (IP10) Biomarker Activity (AID 2283068); conditions: primary human keratinocytes with fibroblasts; actives raise or lower the signal
# In short: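 Human keratinocyte plus foreskin fibroblast primary co-culture exposed to test chemical for 24 h; IP-10 measured by ELISA. Concentration-response fitted bidirectionally against DMSO control as baseline.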
# [19] = BSK_KF3CT_SRB: Viability Assessment in the BioMAP Diversity Plus: KF3CT Assay (AID 2283069); conditions: primary human keratinocytes with fibroblasts;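 note: total protein by sulforhodamine B staining as a cytotoxicity measure; read 24 h after compound addition; fitted for both signal gain and loss against DMSO baseline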
# In short: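 Keratinocytes co-cultured with foreskin fibroblasts (human primary); chemical added, 24 h; fix 10% TCA, stain 0.1% SRB, A560. Bidirectional fit vs DMSO.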
# [20] = read-out: Interleukin-1 alpha (IL1a), IL1A (gene 3552); assay: BSK_KF3CT_IL1a: BioMAP Diversity Plus: KF3CT Assay for Interleukin-1 alpha (IL1a) Biomarker Activity (AID 2283070); conditions: primary human keratinocytes with fibroblasts; actives raise or lower the signal
# In short: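 Chemicals were dosed onto co-cultured human keratinocytes and foreskin fibroblasts, IL-1a was quantified by ELISA at 24 h, and activity was fitted in both directions relative to DMSO controls.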
smiles,measurement,setting,value
COc1cc(OC)nc(Sc2cccc(Cl)c2C(=O)O)n1,outcome,[1],inactive
same,outcome,[2],inactive
same,outcome,[3],inactive
same,outcome,[4],inactive
same,outcome,[5],inactive
same,outcome,[6],inactive
same,outcome,[7],inactive
same,outcome,[8],inactive
same,outcome,[9],inactive
same,outcome,[10],inactive
same,outcome,[11],inactive
same,outcome,[12],inactive
same,outcome,[13],inactive
same,outcome,[14],inactive
same,outcome,[15],inactive
same,outcome,[16],inactive
same,outcome,[17],inactive
same,outcome,[18],inactive
same,outcome,[19],inactive
same,outcome,[20],inactive
CNc1cnn(-c2cccc(C(F)(F)F)c2)c(=O)c1Cl,outcome,[1],inactive
same,outcome,[2],inactive
same,outcome,[3],inactive
same,outcome,[4],inactive
same,outcome,[5],inactive
same,outcome,[6],inactive
same,outcome,[7],inactive
same,outcome,[8],inactive
same,outcome,[9],inactive
same,outcome,[10],inactive
same,outcome,[11],inactive
same,outcome,[12],inactive
same,outcome,[13],inactive
same,outcome,[14],inactive
same,outcome,[15],inactive
same,outcome,[16],inactive
same,outcome,[17],inactive
same,outcome,[18],inactive
same,outcome,[19],inactive
same,outcome,[20],inactive
CSC1=N[C@@](C)(c2ccccc2)C(=O)N1Nc1ccccc1,outcome,[1],inactive
same,outcome,[2],inactive
same,outcome,[3],inactive
same,outcome,[4],inactive
same,outcome,[5],inactive
same,AC50,[6],25 µM (active)
same,outcome,[7],inactive
same,outcome,[8],inactive
same,AC50,[9],23.3 µM (active)
same,outcome,[10],inactive
same,outcome,[11],inactive
same,outcome,[12],inactive
same,outcome,[13],inactive
same,outcome,[14],inactive
same,outcome,[15],inactive
same,outcome,[16],inactive
same,outcome,[17],inactive
same,outcome,[18],inactive
same,outcome,[19],inactive
same,outcome,[20],inactive
CC(Oc1cccc(Cl)c1)C(=O)O (stereo not given),outcome,[1],inactive
same,outcome,[2],inactive
same,outcome,[3],inactive
same,outcome,[4],inactive
same,outcome,[5],inactive
same,outcome,[6],inactive
same,outcome,[7],inactive
same,outcome,[8],inactive
same,outcome,[9],inactive
same,outcome,[10],inactive
same,outcome,[11],inactive
same,outcome,[12],inactive
same,outcome,[13],inactive
same,outcome,[14],inactive
same,outcome,[15],inactive
same,outcome,[16],inactive
same,outcome,[17],inactive
same,outcome,[18],inactive
same,outcome,[19],inactive
same,AC50,[20],1.15 µM (active)
Cc1cc(C2CC2)nc(Nc2ccccc2)n1,AC50,[1],27.8 µM (active)
same,outcome,[2],inactive
same,AC50,[3],6.65 µM (active)
same,outcome,[4],inactive
same,outcome,[5],inactive
same,outcome,[6],inactive
same,outcome,[7],inactive
same,outcome,[8],inactive
same,AC50,[9],15 µM (active)
same,outcome,[10],inactive
same,outcome,[11],inactive
same,outcome,[12],inactive
same,outcome,[13],inactive
same,outcome,[14],inactive
same,outcome,[15],inactive
same,outcome,[16],inactive
same,outcome,[17],inactive
same,AC50,[18],20 µM (active)
same,outcome,[19],inactive
same,outcome,[20],inactive
COP(=O)(OC)OC(Br)C(Cl)(Cl)Br (stereo not given),outcome,[1],inactive
same,outcome,[2],inactive
same,AC50,[3],13.9 µM (active)
same,AC50,[4],32 µM (active)
same,AC50,[5],18.5 µM (active)
same,AC50,[6],31.5 µM (active)
same,outcome,[7],inactive
same,AC50,[8],37.8 µM (active)
same,AC50,[9],2.6 µM (active)
same,AC50,[10],16.4 µM (active)
same,AC50,[11],20 µM (active)
same,AC50,[12],15.7 µM (active)
same,AC50,[13],17.5 µM (active)
same,AC50,[14],32.7 µM (active)
same,AC50,[15],13.4 µM (active)
same,AC50,[16],30.1 µM (active)
same,AC50,[17],31.1 µM (active)
same,AC50,[18],30 µM (active)
same,AC50,[19],26.1 µM (active)
same,AC50,[20],27.1 µM (active)
